From PubChem BioAssay (NCI)
The panel holds about 79,000 compounds, 15% with a hit somewhere; the sample as a whole holds those more often. No stated cut-off is given here; in the data, active means growth inhibition above about 70%; inactive means the rest.

Legend:
[1] = NCI Yeast Anticancer Drug Screen. Data for the rad50 strain (AID 155);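 further: 0% = growth of vehicle-only cultures of the same strain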; settings: S. cerevisiae rad50 strain growth inhibition; at 50.0 µM; hits give high values
Procedure, shortened: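 A DNA repair-deficient yeast mutant serves as the test organism; compound-induced growth inhibition is calculated against vehicle-treated cells.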

[2] = NCI Yeast Anticancer Drug Screen. Data for the mec2-1 strain (AID 157); settings: S. cerevisiae mec2-1 strain, at 50.0 µM, hits give high values
Procedure, shortened: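 mec2-1 yeast strain, carrying an alteration in DNA damage repair or cell cycle control, was exposed to compounds; growth inhibition was measured relative to vehicle-treated controls.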

[3] = NCI Yeast Anticancer Drug Screen. Data for the sgs1 mgt1 strain (AID 161);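 further: 0% = growth of cultures given vehicle only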; settings: S. cerevisiae sgs1 mgt1 strain, at 50.0 µM, hits give high values
Procedure, shortened: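 This yeast growth screen uses a strain with defined DNA-repair lesions; compound-treated growth is compared with vehicle-treated growth.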

[4] = NCI Yeast Anticancer Drug Screen. Data for the cln2 rad14 strain (AID 165);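 further: 0% = growth equal to vehicle treated cultures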; settings: S. cerevisiae cln2 rad14 strain, at 50.0 µM, hits give high values
Procedure, shortened: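 Yeast carrying cln2 and rad14 alterations (cell cycle control and DNA damage repair) were exposed to compounds. Growth inhibition was measured against vehicle-treated controls.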

[5] = NCI Yeast Anticancer Drug Screen. Data for the bub3 strain (AID 167); settings: S. cerevisiae bub3 mutant strain, at 50.0 µM, hits give high values
Procedure, shortened: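 Inhibition values come from growth of compound-treated mutant yeast normalised to vehicle-treated controls.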

[6] = NCI Yeast Anticancer Drug Screen. Data for the mlh1 rad18 strain (AID 175); settings: S. cerevisiae mlh1 rad18 strain growth inhibition; at 50.0 µM; hits give high values
Procedure, shortened: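 Growth inhibition of the yeast strain was measured after compound exposure and expressed relative to vehicle-treated controls. The strain carries defined defects in DNA damage repair.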

Measured: growth inhibition

CCCCCCCNC1=C(O)c2ccccc2C(=O)C1=O
inactive: [1] -11.4% | [2] 15.8% | [3] 2.2% | [4] -44.2% | [5] 12.3% | [6] 6.2%

C[N+](C)(N)CCC[N+](C)(C)N
inactive: [1] 12.4% | [2] 5.2% | [3] -3.3% | [4] -29.4% | [5] -52.6% | [6] -3.4%

CCCCCCOC(=O)c1cccc(C)c1
inactive: [1] 7.15% | [2] 4.4% | [3] 5.8% | [4] -35% | [5] 6.85% | [6] 11.2%

Cc1cccc(/C=N\N=C\c2cccc(C)n2)n1
inactive: [1] 3.9% | [2] -10.2% | [3] -3.25% | [4] -3% | [5] -1.45% | [6] 23.3%

O=C1/C(=C/c2ccccc2)Oc2cc(O)ccc21
inactive: [1] 31.9% | [2] -13.8% | [3] 33% | [4] 30.4% | [5] 27.4% | [6] 34.9%

CCOC(=O)c1c([N+](=O)[O-])cnn1C1OC(COC(C)=O)C(OC(C)=O)C1OC(C)=O (stereo unspecified)
inactive: [1] 6.4% | [2] -2% | [3] 4.6% | [4] 15.2% | [5] 7.9% | [6] 6.85%

O=C(CCC(O)(C(=O)c1ccccc1)c1ccccc1)c1ccccc1 (stereo unspecified)
inactive: [1] 9.25% | [2] 9.5% | [3] -0.1% | [4] 6.35% | [5] 0.4% | [6] 26.4%

CS(=O)(=O)OCC(CCl)(CCl)CCl
inactive: [1] -4.5% | [2] 0.55% | [3] 0.15% | [4] 3.2% | [5] -3.45% | [6] -0.8%

O=C(C(=O)N1CCc2ccccc21)c1c[nH]c2ccccc12
inactive: [1] 5.75% | [2] 2% | [3] -11.8% | [4] 3.1% | [5] -2.95% | [6] 12.5%

Cc1ccc(C2[C@H]3C(=O)N(c4ccc(Cc5ccc(N6C(=O)[C@@H]7ON(c8ccccc8)C(c8ccc(C)cc8)[C@@H]7C6=O)cc5)cc4)C(=O)[C@H]3ON2c2ccccc2)cc1 (stereo partly specified)
inactive: [1] -23.9% | [2] -17.9% | [3] -8.1% | [4] 26.9% | [5] -5.75% | [6] -10.8%

C[n+]1ccsn1
inactive: [1] -0.7% | [2] 3.05% | [3] -4.7% | [4] 37% | [5] -19.4% | [6] -10.4%

O=C(O)C1(N(CCO)CCO)CCCC1
inactive: [1] -15.6% | [2] -11.7% | [3] 3.4% | [4] -35.3% | [5] -11.2% | [6] -1.65%

CCN(CC)C1=C(C)S(=O)(=O)C1c1ccc(C)cc1 (stereo unspecified)
inactive: [1] -9.1% | [2] -12.6% | [3] -8.85% | [4] 5.6% | [5] -13.4% | [6] -2.15%

c1ccc2c(-c3cnc(-c4ccc(-c5ncc(-c6cccc7ccccc67)o5)cc4)o3)cccc2c1
inactive: [1] -14.9% | [2] -2.45% | [3] 0.5% | [4] -52.6% | [5] -1.1% | [6] -16.4%

CCCCCCCCCCCC(=O)NC(=S)Nc1cc(OC)ccc1OC
inactive: [1] -17.9% | [2] -7.25% | [3] -2.9% | [4] -47.3% | [5] -3.85% | [6] -0.95%

COc1ccc(C)cc1CC(=O)O
inactive: [1] 7.5% | [2] 3.05% | [3] -21.4% | [4] 4.1% | [5] 6.25% | [6] -9.2%

CC(=O)OC(OC(C)=O)c1cccc2ccccc12
inactive: [1] 3.05% | [2] -9.3% | [3] -5.8% | [4] -15.9% | [5] 16.9% | [6] -3.9%

O=c1[nH]c2cc(Cl)ccc2nc1/C=C(\O)c1cccc(O)c1
inactive: [1] -3.45% | [2] -5.05% | [3] -8.45% | [4] -4.35% | [5] -4.45% | [6] 10.2%

O=C1CCC(c2nc3ccccc3[nH]2)N1Cc1cccs1 (stereo unspecified)
inactive: [1] -29.4% | [2] -37.1% | [3] -10.2% | [4] -21.9% | [5] -6.85% | [6] -8.55%

O=C(NCCN1CCOCC1)c1ccc(C(=O)NCCN2CCOCC2)cc1
inactive: [1] 35% | [2] 22.9% | [3] 32.6% | [4] 17.5% | [5] 1.6% | [6] 33.9%

CCCc1c(-c2ccccc2)nc(N)nc1-c1nc(N)nc(-c2ccccc2)c1CCC
inactive: [1] -1.75% | [2] -10.7% | [3] -12.4% | [4] 9.4% | [5] -2.25% | [6] -1.4%
